Screening results (PubChem)
ADAM10 inh = human ADAM10 inhibitors, primary screen, biochemical, QFRET, HTS | Disintegrin and metalloproteinase domain-containing protein 10 (Homo sapiens), O14672 | recombinant ADAM10, EDANS/DABCYL FRET peptide cleavage, 3 h | inhibition, % at 7 µM | actives 0.62% (n = 370,000);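 active = inhibition above a per-campaign cutoff equal to the mean of compounds falling between control-based bounds plus 3 SD, cut at about 20% in these data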
ADAM17 inh = ADAM17 inhibitors, primary screen, biochemical, QFRET | AID 720648, 2013 | Disintegrin and metalloproteinase domain-containing protein 17 (Homo sapiens), P78536 | recombinant ADAM17, EDANS/DABCYL FRET peptide cleavage | inhibition, % at 6.95 µM | actives 0.83% (n = 370,000);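 active = inhibition above the mean of compounds lying between control limits plus 3 SD, set per campaign, cut at about 8.5% in these data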
APOBEC3G inh = APOBEC3G DNA deaminase inhibitors, primary screen, biochemical, fluorescence, single-stranded DNA substrate, uHTS | DNA dC->dU-editing enzyme APOBEC-3G (Homo sapiens), Q9HC16 | recombinant A3G, ssDNA deamination FAM/TAMRA fluorescence | inhibition, % at 20 µM | actives 0.28% (n = 330,000) | AID 493012, 2011;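 active = inhibition of at least 40% at 20 µM, with no more than 30% in the related APOBEC3A deaminase screen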
Target sequence (Q9HC16 whole entry, looked up): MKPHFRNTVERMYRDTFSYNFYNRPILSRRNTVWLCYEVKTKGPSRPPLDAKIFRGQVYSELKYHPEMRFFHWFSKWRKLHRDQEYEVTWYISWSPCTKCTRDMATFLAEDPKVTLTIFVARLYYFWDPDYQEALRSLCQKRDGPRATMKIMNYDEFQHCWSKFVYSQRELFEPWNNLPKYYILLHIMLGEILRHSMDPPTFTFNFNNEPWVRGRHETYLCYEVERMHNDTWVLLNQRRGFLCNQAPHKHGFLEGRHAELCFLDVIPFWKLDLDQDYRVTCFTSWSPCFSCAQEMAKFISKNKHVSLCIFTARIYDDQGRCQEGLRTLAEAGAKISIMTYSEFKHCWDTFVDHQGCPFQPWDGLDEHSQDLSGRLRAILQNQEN
APOBEC3A inh = APOBEC3A ssDNA deaminase inhibitors, primary screen, selectivity assay for APOBEC3G inhibitor project, biochemical, FAM/TAMRA oligo cleavage fluorescence | recombinant A3A, FAM/TAMRA ssDNA deamination fluorescence | DNA dC->dU-editing enzyme APOBEC-3A (Homo sapiens), P31941 | inhibition, % at 20 µM | AID 493011, 2011 | actives 0.41% (n = 330,000);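 active = at least 40% inhibition at 20 µM here, with at most 30% in a related deaminase screen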
Target sequence (P31941 whole entry, looked up): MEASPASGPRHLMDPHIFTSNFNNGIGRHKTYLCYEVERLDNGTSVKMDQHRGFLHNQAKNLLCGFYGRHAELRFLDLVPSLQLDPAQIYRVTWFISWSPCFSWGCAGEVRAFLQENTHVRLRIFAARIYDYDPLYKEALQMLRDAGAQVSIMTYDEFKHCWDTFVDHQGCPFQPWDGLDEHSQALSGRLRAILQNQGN
NRP1-CendR mod = modulators of CendR peptide binding to NRP-1, primary screen, biochemical, fluorescence polarization, uHTS; FAM-RPARPAR peptide binding to NRP-1; inhibition, % at 25 µM; actives 0.85% (n = 360,000); Neuropilin-1 (Homo sapiens), O14786;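 active = inhibition or corrected inhibition above about 18%, plus a signal ratio from 0.5 to 1.5, limit read from the data, passing the limit was not always enough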
ADAM10 confirm = human ADAM10 inhibitors, confirmation, biochemical, QFRET, triplicate; ADAM10 QFRET peptide cleavage, EDANS fluorescence; inhibition, % at 6.95 µM; actives 1% (n = 2,100); shares compounds with ADAM10 inh; AID 743208, 2013;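 active = inhibition above about 20% chosen separately for each screening run, limit read from the data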
ADAM17 counter = ADAM17 inhibitors, counter-screen for ADAM10 exosite inhibitor project, biochemical, QFRET, high throughput; actives 0.5% (n = 2,100); AID 743214, 2013; shares compounds with ADAM10 inh; inhibition, % at 6.95 µM; ADAM17 QFRET peptide cleavage, EDANS fluorescence;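 active = mean triplicate inhibition above the solvent-only control wells' mean plus 3 SD, cut at about 12% in these data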
A number is an active result. Shown are actives, neighbours in structure and some others; about 2.4% of the full set was active somewhere.

Results for COC(=O)CSc1nnc(-c2ccc(NS(=O)(=O)c3c(C(C)C)cc(C(C)C)cc3C(C)C)cc2)o1 ?
ADAM10 inh: 20.6; ADAM17 inh: inactive; ADAM10 confirm: inactive; ADAM17 counter: inactive

Results for Cc1ccc(S(=O)(=O)N2[C@@H](c3ccc(Cl)cc3)C(C(=O)O)=CC[C@H]2c2ccc(C(C)C)cc2)cc1 ?
ADAM10 inh: 20.7; ADAM17 inh: inactive; APOBEC3G inh: inactive; APOBEC3A inh: inactive; NRP1-CendR mod: inactive; ADAM10 confirm: inactive; ADAM17 counter: inactive

How did CCOc1ccc(C=Nn2c(-c3cccc(OC(C)C)c3)n[nH]c2=S)cc1 do in these assays?
ADAM10 inh: inactive; ADAM17 inh: inactive

How did Cc1ccc(CN2CCCCC(NC(=O)Cc3cccs3)C2=O)cc1 (centres undefined) do in these assays?
ADAM10 inh: inactive; ADAM17 inh: inactive

Results for O=C(CSc1nccn1Cc1ccc(F)cc1)NC1CCCC1 ?
ADAM10 inh: inactive; ADAM17 inh: inactive; APOBEC3G inh: inactive; APOBEC3A inh: inactive; NRP1-CendR mod: inactive

How did Cc1ccc(C(=O)CCC(=O)OCC(=O)N(CC(C)C)c2c(N)n(Cc3ccccc3)c(=O)[nH]c2=O)cc1 do in these assays?
ADAM10 inh: inactive; ADAM17 inh: inactive; APOBEC3G inh: inactive; APOBEC3A inh: inactive; NRP1-CendR mod: inactive

How did CC(=O)c1cccc(NC(=O)C2Cc3c(-c4cccc(C(C)=O)c4)ccnc3O2)c1 (centres undefined) do in these assays?
ADAM10 inh: inactive; ADAM17 inh: inactive; NRP1-CendR mod: inactive

What do the screens show for `CCCN1CCCCC(NC(=O)c2ccc(-c3ccccc3)cc2)C1=O` (centres undefined)?
ADAM10 inh: inactive; ADAM17 inh: inactive

Results for Cc1ccc2oc(=O)c(/C=C(\O)c3ccco3)nc2c1 ?
ADAM10 inh: 21.3; ADAM17 inh: inactive; APOBEC3G inh: inactive; APOBEC3A inh: inactive; NRP1-CendR mod: inactive; ADAM10 confirm: inactive; ADAM17 counter: inactive

How did CC(Oc1ccc(Cl)cc1Cl)C(=O)Nc1ccncc1 (centres undefined) do in these assays?
ADAM10 inh: inactive; ADAM17 inh: inactive; APOBEC3G inh: inactive; APOBEC3A inh: inactive; NRP1-CendR mod: inactive

How did CCCCn1c(N)c(N(CCOC)C(=O)c2cc(C)oc2C)c(=O)[nH]c1=O do in these assays?
ADAM10 inh: 50.8; ADAM17 inh: inactive; APOBEC3G inh: inactive; APOBEC3A inh: inactive; NRP1-CendR mod: inactive; ADAM10 confirm: inactive; ADAM17 counter: inactive

What do the screens show for `C/C(=N\N=C(/N)SC1CC(=O)N(c2cccc(Cl)c2)C1=O)c1cccs1` (centres undefined)?
ADAM10 inh: 27.3; ADAM17 inh: inactive; APOBEC3G inh: inactive; APOBEC3A inh: inactive; NRP1-CendR mod: inactive; ADAM10 confirm: inactive; ADAM17 counter: inactive

Results for CN(CC(=O)NCc1ccc(F)cc1)CC(=O)Nc1ccc(Cl)c(C(F)(F)F)c1 ?
ADAM10 inh: 23; ADAM17 inh: inactive; APOBEC3G inh: inactive; APOBEC3A inh: inactive; NRP1-CendR mod: inactive; ADAM10 confirm: inactive; ADAM17 counter: inactive

Results for O=C(NCc1ccc(Cl)cc1)OCCN1C(=O)CCC12CCC(c1ccccc1)CC2 (centres undefined) ?
ADAM10 inh: inactive; ADAM17 inh: inactive

How did COc1cccc(NC(=O)C2(C)CCN2C(=O)Cc2ccc(-c3ccccc3)cc2)c1 (centres undefined) do in these assays?
ADAM10 inh: 25.1; ADAM17 inh: inactive; NRP1-CendR mod: inactive; ADAM10 confirm: inactive; ADAM17 counter: inactive

How did CCOC(=O)N1CCN(C(=O)C[C@H]2C[C@@]3(C(=O)OC)C(=C[C@H](C4CCCC4)O[C@@H]3C)N(Cc3cccc4ccccc34)C2=O)CC1 do in these assays?
ADAM10 inh: 24; ADAM17 inh: inactive; ADAM10 confirm: inactive; ADAM17 counter: inactive

What do the screens show for `Cc1cccc(C(=O)NC(=S)N2CCN(C(=S)NC(=O)c3cccc(C)c3)CC2)c1`?
ADAM10 inh: 24.0; ADAM17 inh: inactive; APOBEC3G inh: inactive; APOBEC3A inh: inactive; NRP1-CendR mod: inactive; ADAM10 confirm: inactive; ADAM17 counter: inactive

What do the screens show for `COC(=O)[C@H](C)NC(=O)Nc1cccc(C(F)(F)F)c1`?
ADAM10 inh: inactive; ADAM17 inh: inactive; APOBEC3G inh: inactive; APOBEC3A inh: inactive; NRP1-CendR mod: inactive

Results for COc1ccc(CNC(=O)C2(CC3CC(c4ccccc4)=NO3)CCN(C(=O)Cc3ccc(F)cc3)CC2)cc1 (centres undefined) ?
ADAM10 inh: inactive; ADAM17 inh: inactive; APOBEC3G inh: inactive; APOBEC3A inh: inactive; NRP1-CendR mod: inactive

How did O=C(Cc1cccc(C(F)(F)F)c1)Nc1cccc(S(=O)(=O)N2CCCC2)c1 do in these assays?
ADAM10 inh: 20.4; ADAM17 inh: inactive; APOBEC3G inh: inactive; APOBEC3A inh: inactive; NRP1-CendR mod: inactive; ADAM10 confirm: inactive; ADAM17 counter: inactive

What do the screens show for `CC(=O)N1c2ccc(S(=O)(=O)NCC3CCC(C(=O)NCc4ccc(C)cc4)CC3)cc2CC1C` (centres undefined)?
ADAM10 inh: 74.0; ADAM17 inh: inactive; APOBEC3G inh: inactive; APOBEC3A inh: inactive; NRP1-CendR mod: inactive; ADAM10 confirm: inactive; ADAM17 counter: inactive

What do the screens show for `O=C(N/N=C/c1c(Nc2cccc(C(F)(F)F)c2)nc2ccccn2c1=O)c1ccccc1[N+](=O)[O-]`?
ADAM10 inh: 31.6; ADAM17 inh: inactive; APOBEC3G inh: inactive; APOBEC3A inh: inactive; NRP1-CendR mod: inactive; ADAM10 confirm: inactive; ADAM17 counter: inactive

How did Cc1ccc(/C=C/C(=O)Nc2ccc(S(=O)(=O)Nc3onc(C)c3C)cc2)cc1 do in these assays?
ADAM10 inh: 21.4; ADAM17 inh: inactive; APOBEC3G inh: inactive; APOBEC3A inh: inactive; NRP1-CendR mod: inactive; ADAM10 confirm: inactive; ADAM17 counter: inactive

How did COC(=O)[C@]12C[C@H](CC(=O)NCCCCc3ccccc3)C(=O)N(CCC3=CCCCC3)C1=C[C@H](C1CCCC1)O[C@@H]2C do in these assays?
ADAM10 inh: inactive; ADAM17 inh: inactive

What do the screens show for `COc1ccc(-c2nc3c(C)cc(Br)cn3c2Cc2ccccc2C(F)(F)F)cc1OC`?
ADAM10 inh: inactive; ADAM17 inh: inactive

How did COc1ccc(-c2nnc(SC(C(=O)c3c[nH]c4ccccc34)c3ccccc3)n2N)cc1OC (centres undefined) do in these assays?
ADAM10 inh: 22; ADAM17 inh: inactive; APOBEC3G inh: inactive; APOBEC3A inh: inactive; NRP1-CendR mod: inactive; ADAM10 confirm: inactive; ADAM17 counter: inactive

What do the screens show for `CS(=O)(=O)N(CC(=O)Nc1ccccc1Sc1ccccc1)c1cccc(Br)c1`?
ADAM10 inh: 25; ADAM17 inh: 11; APOBEC3G inh: inactive; APOBEC3A inh: inactive; NRP1-CendR mod: inactive; ADAM10 confirm: inactive; ADAM17 counter: inactive
